What all share (experiment): qHTS profiling for inhibitors of Plasmodium falciparum proliferation (AID 504749); note: nearly all actives have a fitted effect of over 60% in size
Conditions in all cases: P. falciparum in erythrocytes, SYBR Green DNA, 72 h; series mostly up to 28.7 µM
Background: In qHTS, concentration-response curves come from the screen itself.

One assay has as its system DIV30. In a few lines:
(§1)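 Three-day growth assay of blood-stage parasites in erythrocytes (0.3% parasitemia, 2.5% hematocrit) at 37 C, 5% CO2, quantified by SYBR Green DNA staining after overnight detergent lysis.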

For a further assay, the system named is Dd2. In a few lines: as §1
The subject of the next assay is ECU. In a few lines: as §1
The next assay has as its system FAB9. In a few lines:
as §1

A further assay relates to GB4. In a few lines: as §1
The next assay concerns HB3. In a few lines:
as §1

The next assay has as its system JCK. In a few lines:
as §1

Another assay deals with N140. In a few lines: as §1
The test system of a further assay is P93_24. In a few lines: as §1
The subject of another assay is ICS. In a few lines:
as §1

Records with an inconclusive call do not appear. The source made the active and inactive calls. Calls come from the whole dose curve; as a rule, active = well fitted inhibition curve with a large enough effect; inconclusive = small, poorly fitted or top-dose-only effect; inactive = flat fitted curve, though single readings scatter.

The values that follow come from PubChem BioAssay (NCATS).
Potency is the fitted concentration of half-maximal effect.

Consider `O=c1[nH]cc(N(CCCl)CCCl)c(=O)[nH]1`, for which the Potency result with DIV30, with Dd2, with ECU, with FAB9, with GB4 and in the assay on HB3 was “inactive” each time. Also, the Potency entry with JCK, in the assay on N140 and with P93_24 was “inactive” each time.

Regarding `Cc1sc2ccccc2c1CC1=NCCN1`, the Potency entry in the assay with DIV30, with Dd2, in the assay on ECU, in the assay on FAB9, in the assay on HB3 and with ICS was “inactive” in each case. Besides, the Potency entry with JCK, in the assay on N140 and in the assay with P93_24 was “inactive” in each case.

For `COCC(C)N(C(=O)CCl)c1c(C)csc1C` (stereo not drawn), the Potency result in the assay with Dd2, with ECU, with FAB9, in the assay on GB4, in the assay with HB3 and in the assay on JCK was “inactive” in each case. Moreover, the Potency result with N140 and in the assay on P93_24 was “inactive” throughout.

For the compound `c1ccc(C2(N3CCCC3)CCCCC2)cc1`, the Potency was 12.6 µM (active) in the assay with Dd2, 12 µM (active) in the assay with GB4, 12.6 µM (active) in the assay on N140 and 5.62 µM (active) in the assay with P93_24. In addition, in the assay with JCK, the Potency result is “inactive”.

Turning to `N#CC(C#N)=Cc1cc(O)c(O)c(O)c1`, the Potency was 6.31 µM (active) in the assay on Dd2; 10.7 µM (active) in the assay with GB4; 8.91 µM (active) with HB3; 2.82 µM (active) in the assay with ICS; 15.8 µM (active) in the assay with N140; 5.01 µM (active) in the assay on P93_24. Besides, the Potency result in the assay on ECU was “inactive”.

In the case of `O=c1c2ccccc2[se]n1-c1ccccc1`, the Potency result with DIV30, in the assay with FAB9, in the assay with HB3 and in the assay on JCK was “inactive” throughout.

With `CC(=O)O[C@H]1CC[C@H]2[C@@H]3CCC4=CC(=O)CCC4=C3C=C[C@]12C`, the Potency result in the assay on DIV30, in the assay on Dd2, in the assay on ECU, in the assay with FAB9, in the assay with HB3 and with ICS was “inactive” throughout. For the same compound, the Potency entry in the assay with JCK, with N140 and in the assay with P93_24 was “inactive” each time.

As for `CCC1C(C)=NN=C(c2ccc(OC)c(OC)c2)c2cc(OC)c(OC)cc21` (stereo not drawn), the Potency result in the assay with DIV30, in the assay with Dd2, with FAB9, in the assay with GB4, in the assay on HB3 and with JCK was “inactive” in each case. Further, the Potency in the assay on ICS was 8.91 µM (active).

As for `O=S(=O)(O)c1cc(O)ccc1O`, the Potency entry in the assay on DIV30, in the assay on Dd2, in the assay with ECU, in the assay with FAB9, in the assay with HB3 and with ICS was “inactive” in each case. The Potency entry in the assay with JCK, in the assay on N140 and in the assay with P93_24 was “inactive” throughout.

Regarding `N#CN`, the Potency entry with Dd2, with ECU, in the assay with FAB9, in the assay with GB4, in the assay with HB3 and in the assay with ICS was “inactive” in each case. Besides, the Potency result in the assay with JCK, in the assay with N140 and in the assay with P93_24 was “inactive” in each case.

As for `CCC1(c2ccccc2)C(=O)NC(=O)N(C)C1=O` (stereo not drawn), the Potency result with DIV30, in the assay with Dd2, in the assay with FAB9 and with JCK was “inactive” each time. Besides, the Potency in the assay with HB3 is 11.2 µM (active); in the assay on ICS, 3.98 µM (active).

Take `C[C@@H](Cc1ccccc1)NCCC(c1ccccc1)c1ccccc1`: the Potency with ECU was 3.55 µM (active); in the assay with ICS it was 3.16 µM (active). In addition, the Potency result in the assay with FAB9 and with JCK was “inactive” in each case.

Take `CNC1(c2ccccc2Cl)CCCCC1=O` (stereo not drawn): the Potency entry in the assay with DIV30, in the assay with ECU, in the assay on FAB9, with HB3, with ICS and in the assay with JCK was “inactive” each time. The Potency result with N140 and in the assay on P93_24 was “inactive” each time. Further, the Potency with GB4 was 12 µM (active).

`Oc1cc(Cl)c(Cl)cc1Cl`: the Potency entry in the assay on DIV30, in the assay on Dd2, with ECU, in the assay on FAB9, in the assay on HB3 and in the assay on JCK was “inactive” throughout. Moreover, the Potency entry in the assay on N140 and with P93_24 was “inactive” each time.

Consider `CCC(=O)O[C@@](Cc1ccccc1)(c1ccccc1)[C@@H](C)CN(C)C`, for which the Potency result in the assay on ECU, in the assay on FAB9, in the assay with HB3 and with JCK was “inactive” each time.

`c1ccc2cc(CC3=NCCN3)ccc2c1`: the Potency result in the assay with DIV30, in the assay with Dd2, in the assay on ECU, in the assay on FAB9, in the assay on HB3 and in the assay on ICS was “inactive” throughout. Also, the Potency entry in the assay with JCK, in the assay on N140 and in the assay with P93_24 was “inactive” throughout.

In the case of `C=CCN=C=S`, the Potency entry in the assay with Dd2, with ECU, in the assay with FAB9, in the assay with HB3, in the assay on ICS and with JCK was “inactive” each time. Moreover, the Potency result in the assay on N140 and with P93_24 was “inactive” in each case.

Turning to `CCCN1CCCC2Cc3[nH]ncc3CC21` (stereo not drawn), the Potency result in the assay on Dd2, with ECU, in the assay on FAB9, with HB3, in the assay on ICS and in the assay on JCK was “inactive” in each case. In addition, the Potency result with N140 and in the assay on P93_24 was “inactive” each time.

For the compound `O=C1CN=C(c2ccccc2)c2cc(Cl)ccc2N1CC1CC1`, the Potency result in the assay with DIV30, with Dd2, in the assay on ECU, with FAB9, with GB4 and with HB3 was “inactive” in each case. For the same compound, the Potency entry with JCK, with N140 and in the assay with P93_24 was “inactive” throughout.

Take `c1cc2c(c(NC3=NCCN3)c1)CCCC2`: the Potency result with Dd2, in the assay with ECU, in the assay on FAB9, in the assay on HB3, in the assay on JCK and in the assay on N140 was “inactive” throughout. Further, the Potency result in the assay with P93_24 was “inactive”.
